# In the supplement of paper PMC6555819:
# What was measured:
# Assay in all cases: PBM binding z-score (relative to random genomic background probes); higher = stronger binding; sequences stand for … in GC…GCGATTGACAGCGTAGAATGAAGG
# [1] = test system: FXR:RXRa (NR concentration 270 nM, RXRa partner concentration 90 nM)
# In short: (§1)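 Binding buffer was PBS pH 7.4 with 2% milk, 0.02% Triton X-100, 1 mM DTT, 0.2 mg/mL BSA and 0.4 mg/ml salmon testes DNA. In it, ligand-free nuclear receptor dimers were incubated 1 h on custom Agilent 4×180K protein-binding microarrays carrying double-stranded probes. Antibodies against each partner (one per run) detected binding, and z-scores were calculated against random background probes after regression normalization of scanned fluorescence.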
# [2] = test system: LXRa:RXRa (NR concentration 270 nM, RXRa partner concentration 90 nM)
# In short: as §1
# [3] = test system: LXRa homodimer (NR concentration 270 nM)
# In short: as §1
# [4] = test system: LXRb:RXRa (NR concentration 270 nM, RXRa partner concentration 90 nM)
# In short: as §1
# [5] = test system: LXRb homodimer (NR concentration 270 nM)
# In short: as §1
# [6] = test system: PPARa:RXRa (NR concentration 270 nM, RXRa partner concentration 90 nM)
# In short: as §1
# [7] = test system: PPARg:RXRa (NR concentration 180 nM, RXRa partner concentration 90 nM)
# In short: as §1
# [8] = test system: PPARg:RXRa 270nM:90nM, anti-RXR (NR concentration 270 nM, RXRa partner concentration 90 nM)
# In short: as §1
# [9] = test system: PPARg:RXRa 30nM:10nM, anti-RXR (NR concentration 30 nM, RXRa partner concentration 10 nM)
# In short: as §1
# [10] = test system: PPARg:RXRa 90nM:30nM, anti-RXR (NR concentration 90 nM, RXRa partner concentration 30 nM)
# In short: as §1
Sequence,PBM binding z-score [1],PBM binding z-score [2],PBM binding z-score [3],PBM binding z-score [4],PBM binding z-score [5],PBM binding z-score [6],PBM binding z-score [7],PBM binding z-score [8],PBM binding z-score [9],PBM binding z-score [10]
ATCTCTATGTAAAGATAGTTCAGTGAATGCAAAT,-0.132,0.583,0.163,0.261,0.232,0.222,0.759,0.0606,0.319,0.173
GTACCAAGGTGAATAGGCCGTTGATGAGTAGGCG,0.0834,0.126,-0.456,-0.22,-0.582,1.08,0.806,0.724,-0.00292,0.38
TCATATAGGTTAACAGGTGAAAGTCCGTAAGTTA,1.57,1.72,0.586,1.72,0.145,3.68,5.44,5.12,4.64,4.91
CAAATTAGGTCACAGAGGTCAAAGTCCGTGCGTA,7.48,6.57,7.83,6.26,2.94,6.44,9.76,8.05,6.42,8.29
GCTGCCAGGTCAACTGATGGTCAGCTAAAGCTCG,4.84,3.82,0.113,2.73,0.00556,4.4,2.42,3.09,0.281,1.61
CGGACTGGGGCATAAGGTTACCATAAGCCAGCCC,0.339,2.09,-0.514,1.11,-0.487,2.78,4.19,4.81,2.94,4.56
CGTCCAAGGTCAGGAGGTCAGTGAAAGCGACGTG,6.23,4.55,1.15,3.64,-0.0727,5.43,4.93,5.41,1.89,4.06
GCTAGCAGGCCATTTGGGTCACGCAATGACGGGC,0.679,0.476,-0.416,0.378,-0.491,2.23,1.32,1.45,0.36,0.648
CGAACTTGGTCAGAACAGGACAGTGAAGGATGAT,-0.314,-0.426,-0.321,-0.516,-0.663,-0.129,0.567,-0.142,-0.0842,-0.55
TAGCCTAGGTCATTGAGGGGCCAGTATAGAAAGC,4.54,3.48,0.272,2.84,1.08,3.67,2.08,2.48,0.353,1.49
TCATATAGGTAAATGCTAGGCGAAAGTCCGATCT,0.564,0.758,0.304,0.58,-0.0313,0.932,0.63,2.22,3.7,2.88
CATTACGGGTCACTGACAGGTTATAGCATTTGGA,5.82,5.1,1.52,4.09,0.756,5.54,5.78,5.45,2.2,4.33
TGTCAAAGTTCAAAGGTAACGTATGTATCCACAC,7.33,6.48,4.88,4.63,1.63,5.67,8.6,7.61,5.63,7.23
CGTCCAAGGTCATAGGAAGTCAGTGAAGACAGAT,6.83,5.5,1.21,3.9,0.55,5.43,4.4,4.99,1.57,3.64
CGTCCAAGGTCAAGGTCAGTGACAGAGACTCGAA,7.96,5.86,1.34,4.71,0.819,5.76,6.3,6.48,2.85,4.82
CGTCCTAGGTCAGAGAGGTCAGTGAATGCCGAGT,3.96,3.93,2.32,3.09,-0.0595,3.75,2.04,3.12,0.277,1.95
GATACAGGGTCTAGGCCAGAGTACGCGTATTGAT,-0.772,-0.631,-0.516,-0.894,-1.47,-0.516,0.629,0.0439,-0.269,-0.108
CGTCGAAGTTCAACTAAGGTAACGTAAAGCACGC,4.31,3.83,1.23,2.36,0.375,3.15,1.3,1.98,0.415,1.23
CTTCCAAGGTCAAAGGTCAGTGAAGAGATGACGG,8.35,7.17,4.94,6.74,2.43,7.29,11.1,9.09,8.56,10.7
CTCGAAATGTCGTGCTCAGGTGAGTATACCAAAC,0.0674,-0.048,-0.175,-0.182,0.0146,-0.0536,-0.165,-0.324,0.0529,-0.0106
ATCTCCAGGTAAAGATAGTTCAGTGAATGCAAAT,0.234,4.39,0.615,0.852,0.602,0.316,0.194,0.28,0.232,-0.042
AGTCAAAGTTCATCTAGGTGACGTAAGATATGCT,6.84,5.85,5.06,3.69,1.52,4.98,7.01,6.36,3.53,5.48
TCGAGTAGGTTAGGGGCACTCAGAATGGCGTCGA,0.134,-0.0493,-0.34,0.556,-0.72,0.994,0.844,1.91,0.959,1.64
ATCGAAAGGTTGAAGGTGAGTATACCCACCCGAA,0.788,1.06,-0.269,0.741,0.0854,2.36,1.68,1.92,0.761,1.52
GCTAGTTGGTCAGTAAAAGGTCACACTCCGGTCG,3.15,4.29,4.97,3.76,0.637,4.19,2.49,4.24,1.86,3.7

Sequence,PBM binding z-score [1],PBM binding z-score [2],PBM binding z-score [3],PBM binding z-score [4],PBM binding z-score [5],PBM binding z-score [6],PBM binding z-score [7],PBM binding z-score [8],PBM binding z-score [9],PBM binding z-score [10]
CCTAGTTGGTGAGGAGGTCACACACCGGATATGA,2.72,3.07,1.61,3.19,0.489,3.86,2.06,3.07,1.4,2.31
CCTCGGAGGACAGAAGGTCATAGCTGTCCGCTTT,2.89,3.44,1.4,2.23,-0.526,3.17,0.58,1.68,-0.379,0.915
TAGCCTAGGTAATGGGCCAGTATACCACGCGAAC,-0.654,-0.856,-0.526,-0.351,-0.976,-0.193,0.503,0.264,-0.0812,-0.179
TCATATAGGTAAATGGTGAAAGTCGGTGTGGTAA,0.818,1.03,0.217,0.846,-0.047,1.6,1.54,3.44,4.15,3.96
AGAACGAGGTTACCAAAGATCAGGGAAACGCTTG,1.56,5.74,-0.119,2.92,-0.342,3.07,2.21,1.99,0.478,1.55
ACTTACGGGTCGACGAGGTTATAGCACGCGTATA,1.82,1.97,0.124,1.94,0.314,2.97,1.52,1.22,0.608,0.729
CGAACTAGGTCAGAACAGGACAGCGAAGGATGAT,1.13,0.841,-0.226,0.393,-0.43,3.3,5.21,4.4,1.79,3.38
GCTCTTAGTTGAAAGGGCAACCGAATGATTCTCG,0.354,0.538,0.194,0.812,-0.185,1.77,0.987,2.26,0.632,1.71
ATATGTAGGTTACATCCGTGTCATTCAGGCTATG,0.799,4.06,0.794,1.81,0.59,3.6,5.07,4.33,1.88,3.27
ACAGGCAGGTGAGTGAAGGTAACTCAGCTGGACG,0.139,-0.0924,-0.455,-0.499,-0.66,0.119,0.199,-0.206,-0.505,-0.636
TCATATAGGTAAAGGTAAAAGTCGAACGATATGA,0.715,1.06,-0.299,0.926,-0.151,2.1,2.75,3.46,4.13,3.8
TATACAGGGTCCAAGGCCAGAGTACGAATGTCGA,0.36,0.228,0.0779,0.18,1.02,0.314,0.93,0.625,0.686,0.795
CCTACTGGACCATCAGGTCATTGATATCAACGTT,1.87,1.86,2.81,2.53,1.02,2.43,1.14,1.97,0.798,1.68
CTCGAAAGGTCGGTTGAGCTGAGTATACGGATAA,1.24,0.827,-0.605,0.855,-0.258,2,0.00937,0.523,-0.12,0.207
GCTAGCAGGCCATTTGGGTCACTCTATGACGGGC,0.0268,-0.16,-0.53,-0.351,-0.817,0.925,0.594,0.327,-0.547,-0.167
CCTTACGGGTGAAGGTTATAGCACGGGTGGTACG,0.149,0.504,-0.127,0.0957,-0.349,1.61,1.09,1.51,-0.0216,0.958
TCTTGTAGATCAATTGAGGTTAAGAAAGTGCGCT,1.19,2.94,0.265,1.56,-0.0639,1.74,-0.433,1.68,2.94,2.2
CCTAGGAGGACAGAAGGTCAGAGCTGTCCGCTTT,1.3,1.59,0.0675,1.11,-0.837,1.93,0.741,2.08,-0.108,1.7
CCTGCTCGGTCATGGTCAGCTAATCTACAGTATG,0.209,0.33,0.0504,-0.0325,-0.00908,0.0849,0.0527,-0.261,-0.454,-0.32
CCGACTGGGGCATAAGGTTACCAGAAGCCAGCCC,0.432,1.72,-0.288,0.864,-1.26,2,2.27,3.48,1.75,2.93
CAAACTAGGCCAAGAGGTCAAAGTCCGCTTCCCG,5.17,5.51,4.77,4.72,1.13,5.68,6.86,6.66,5.68,6.63
ACAGACAGGTGATGACGGTAACTCAGGCTATCAT,-0.347,-0.186,-0.31,-0.476,-0.424,-0.121,0.839,-0.227,-0.335,-0.0238
CCGAGTAGGTTATGGGGCATTTAGGCAACGGTGA,0.297,0.407,0.011,0.603,-0.473,2.22,3.51,4.47,2.4,4.37
CAAACTAGGTCACAGAGCTCAAAGTCCGTGCGTA,4.29,3.18,0.278,2.01,0.231,5.45,8.88,7.47,5.2,7.26
